This note sets out measurements from PubChem BioAssay (Tox21).

Results filed as inconclusive are left out. Values without a mark were called inactive. The source made the active and inactive calls. Calls come from the whole dose curve; as a rule, active = well fitted curve in the direction sought with a large enough effect in the repeat runs; inconclusive = weak or mixed curves; inactive = no such curve, though single readings can be large; an effect the other way counts as inactive or inconclusive.

Assay [1] addresses Cytochrome P450 2C9 (Homo sapiens) (UniProt P11712). The assay can be described thus: Cytochrome P450 Family 2 Subfamily C Member 9 (CYP2C9) small molecule antagonists: luciferase reporter qHTS assay (AID 1671198). For activity change, negative = inhibition: series mostly up to about 120 µM. Note: nearly all actives have a fitted effect of over 50% in size. Summed up: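 Enzyme-substrate mix preincubated with compound 10 min at room temperature; reaction started with NADPH regeneration solution, 1 h 37C. Luminescent luciferin product read after 20 min detection reagent.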

In assay [2] the target is Voltage-gated inwardly rectifying potassium channel KCNH2 (Homo sapiens) (UniProt Q12809). Description: Human Ether-a-go-go-Related Gene (hERG) channel small molecule antagonists: fluorescence cell-based qHTS assay (AID 1671200). For activity change, negative = inhibition: series mostly up to about 77 µM. Note: nearly all actives have a fitted effect of over 50% in size. Summed up: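 Thallium flux as potassium surrogate: FluxOR II dye loaded 1 h at room temperature into hERG-expressing U2OS cells, then stimulus buffer added after 10 min. Kinetic 480 nm excitation/540 nm emission read, 2 min.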
Chain of Voltage-gated inwardly rectifying potassium channel KCNH2 (Homo sapiens) (Q12809 whole entry, looked up): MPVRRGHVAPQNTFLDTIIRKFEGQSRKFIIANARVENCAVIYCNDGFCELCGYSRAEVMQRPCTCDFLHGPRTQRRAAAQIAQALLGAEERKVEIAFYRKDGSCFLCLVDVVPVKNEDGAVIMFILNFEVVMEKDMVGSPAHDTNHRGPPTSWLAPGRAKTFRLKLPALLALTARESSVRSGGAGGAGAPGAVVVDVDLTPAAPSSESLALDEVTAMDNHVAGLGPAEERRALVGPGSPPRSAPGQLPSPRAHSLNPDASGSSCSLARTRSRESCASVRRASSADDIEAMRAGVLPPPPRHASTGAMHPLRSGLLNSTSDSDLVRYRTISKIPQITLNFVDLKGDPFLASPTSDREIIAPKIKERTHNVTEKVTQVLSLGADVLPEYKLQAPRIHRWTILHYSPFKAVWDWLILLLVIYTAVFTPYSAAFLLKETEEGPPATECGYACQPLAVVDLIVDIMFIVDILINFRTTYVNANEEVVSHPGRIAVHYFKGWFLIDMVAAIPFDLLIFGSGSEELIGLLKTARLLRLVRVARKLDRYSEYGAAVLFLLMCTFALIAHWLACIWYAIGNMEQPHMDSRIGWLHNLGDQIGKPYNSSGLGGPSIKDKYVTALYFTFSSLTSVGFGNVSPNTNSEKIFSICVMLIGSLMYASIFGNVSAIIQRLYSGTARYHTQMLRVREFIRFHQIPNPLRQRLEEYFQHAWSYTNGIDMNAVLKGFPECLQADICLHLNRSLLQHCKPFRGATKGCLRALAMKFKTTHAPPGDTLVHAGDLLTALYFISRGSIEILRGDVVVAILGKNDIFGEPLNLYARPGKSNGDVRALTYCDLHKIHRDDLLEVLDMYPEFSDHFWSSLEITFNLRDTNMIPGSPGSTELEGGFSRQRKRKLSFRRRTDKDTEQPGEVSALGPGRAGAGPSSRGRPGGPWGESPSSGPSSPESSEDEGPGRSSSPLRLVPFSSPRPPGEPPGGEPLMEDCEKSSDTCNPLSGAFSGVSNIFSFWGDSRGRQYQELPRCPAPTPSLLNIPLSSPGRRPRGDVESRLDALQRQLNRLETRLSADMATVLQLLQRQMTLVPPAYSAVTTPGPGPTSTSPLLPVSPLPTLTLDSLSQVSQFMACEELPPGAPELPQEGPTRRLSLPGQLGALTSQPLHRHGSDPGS

Assay [3] has as its target Cytochrome P450 1A2 (Homo sapiens) (UniProt P05177). Description: Cytochrome P450 Family 1 Subfamily A Member 2 (CYP1A2) small molecule antagonists: luciferase reporter qHTS assay (AID 1671199). For activity change, negative = inhibition: series mostly up to about 120 µM. Note: nearly all actives have a fitted effect of over 50% in size. The method, boiled down: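 Read-out is luminescence from luciferin detection reagent (20 min) proportional to CYP1A2 activity; compounds in DMSO preincubated 10 min with enzyme and proluciferin substrate, then NADPH regeneration solution, 1 h, room temperature.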

The target in assay [4] is Cytochrome P450 2C19 (Homo sapiens) (UniProt P33261). The assay can be described thus: Cytochrome P450 Family 2 Subfamily C Member 19 (CYP2C19) small molecule antagonists: luciferase reporter qHTS assay (AID 1671197). For activity change, negative = inhibition: series mostly up to about 120 µM. Note: nearly all actives have a fitted effect of over 65% in size. Summed up: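 Quantitative high-throughput screen of the Tox21 library using CYP2C19 with proluciferin substrate. Reaction: NADPH regeneration, 37C, 1 h, after 10 min compound preincubation at room temperature. Readout: luminescence.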
Chain of Cytochrome P450 2C19 (Homo sapiens) (P33261 whole entry, looked up): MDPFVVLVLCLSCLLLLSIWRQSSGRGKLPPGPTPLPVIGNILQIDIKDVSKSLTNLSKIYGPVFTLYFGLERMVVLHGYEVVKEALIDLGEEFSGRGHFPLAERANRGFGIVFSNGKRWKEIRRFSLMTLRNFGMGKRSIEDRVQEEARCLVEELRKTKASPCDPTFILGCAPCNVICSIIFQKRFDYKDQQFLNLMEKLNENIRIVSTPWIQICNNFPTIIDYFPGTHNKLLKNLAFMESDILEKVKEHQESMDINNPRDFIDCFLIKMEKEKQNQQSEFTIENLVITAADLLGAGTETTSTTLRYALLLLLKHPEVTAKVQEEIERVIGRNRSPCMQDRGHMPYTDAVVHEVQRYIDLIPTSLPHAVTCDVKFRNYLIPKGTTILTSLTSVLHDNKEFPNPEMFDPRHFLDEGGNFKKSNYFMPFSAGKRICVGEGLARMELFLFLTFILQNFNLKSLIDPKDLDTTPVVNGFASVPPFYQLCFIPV

Assay [5] addresses Cytochrome P450 3A4 (Homo sapiens) (UniProt P08684). Description: Cytochrome P450 Family 3 Subfamily A Member 4 (CYP3A4) small molecule antagonists: luciferase reporter qHTS assay (AID 1671201). For activity change, negative = inhibition: series mostly up to about 120 µM. Note: nearly all actives have a fitted effect of over 50% in size. The method, boiled down: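 Recombinant human CYP3A4 converts a proluciferin substrate to luciferin over 1 h at room temperature after NADPH regeneration solution is added (compound preincubated 10 min); detection reagent stops reaction, luminescence read 20 min later as relative units.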
% is set by controls: 0 for no effect and ±100 for the full control effect; potency is the fitted concentration of half-maximal effect.

Chain of Cytochrome P450 3A4 (Homo sapiens) (P08684 whole entry, looked up): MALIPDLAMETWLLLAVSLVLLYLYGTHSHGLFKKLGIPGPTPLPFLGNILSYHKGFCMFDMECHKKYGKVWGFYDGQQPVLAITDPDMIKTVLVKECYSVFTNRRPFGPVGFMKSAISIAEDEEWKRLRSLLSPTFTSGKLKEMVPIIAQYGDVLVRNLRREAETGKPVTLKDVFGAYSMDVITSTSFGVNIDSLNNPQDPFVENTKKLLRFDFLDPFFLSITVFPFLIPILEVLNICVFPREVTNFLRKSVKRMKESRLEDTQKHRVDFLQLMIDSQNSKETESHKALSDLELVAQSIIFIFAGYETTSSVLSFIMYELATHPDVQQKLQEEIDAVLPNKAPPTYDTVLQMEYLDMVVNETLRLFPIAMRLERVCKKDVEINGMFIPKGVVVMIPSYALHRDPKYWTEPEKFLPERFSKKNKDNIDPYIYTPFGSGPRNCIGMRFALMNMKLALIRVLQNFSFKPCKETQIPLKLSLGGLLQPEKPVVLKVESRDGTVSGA
Chain of Cytochrome P450 1A2 (Homo sapiens) (P05177 whole entry, looked up): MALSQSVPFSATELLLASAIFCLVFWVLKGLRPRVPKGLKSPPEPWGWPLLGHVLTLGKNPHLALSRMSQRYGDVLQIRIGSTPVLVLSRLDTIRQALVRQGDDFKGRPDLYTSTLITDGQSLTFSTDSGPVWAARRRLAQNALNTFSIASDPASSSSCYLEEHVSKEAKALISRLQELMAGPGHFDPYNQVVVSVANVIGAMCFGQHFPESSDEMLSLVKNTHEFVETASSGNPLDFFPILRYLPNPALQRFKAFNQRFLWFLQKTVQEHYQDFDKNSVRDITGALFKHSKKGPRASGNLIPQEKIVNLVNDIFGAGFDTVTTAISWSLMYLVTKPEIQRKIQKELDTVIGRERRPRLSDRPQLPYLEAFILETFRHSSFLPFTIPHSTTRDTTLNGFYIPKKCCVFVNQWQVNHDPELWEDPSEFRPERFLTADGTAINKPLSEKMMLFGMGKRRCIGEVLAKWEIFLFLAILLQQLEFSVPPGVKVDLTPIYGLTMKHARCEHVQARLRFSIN
Chain of Cytochrome P450 2C9 (Homo sapiens) (P11712 whole entry, looked up): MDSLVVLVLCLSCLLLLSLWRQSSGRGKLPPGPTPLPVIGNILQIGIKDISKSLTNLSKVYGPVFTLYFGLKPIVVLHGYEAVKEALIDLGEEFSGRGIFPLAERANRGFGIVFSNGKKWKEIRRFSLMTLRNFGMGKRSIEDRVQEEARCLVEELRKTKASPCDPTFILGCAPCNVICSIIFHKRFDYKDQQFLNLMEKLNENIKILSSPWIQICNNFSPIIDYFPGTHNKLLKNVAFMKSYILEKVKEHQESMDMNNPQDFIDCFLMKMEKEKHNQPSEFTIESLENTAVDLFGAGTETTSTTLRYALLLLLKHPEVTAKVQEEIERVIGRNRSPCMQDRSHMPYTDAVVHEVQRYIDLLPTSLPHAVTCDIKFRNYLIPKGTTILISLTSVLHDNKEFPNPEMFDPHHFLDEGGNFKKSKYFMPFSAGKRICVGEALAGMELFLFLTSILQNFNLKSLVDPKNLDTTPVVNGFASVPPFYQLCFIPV

For the compound `Cc1ccc(C)cc1`, the Potency result in assay [1] and in assay [2] was “inactive” in each case.

Take `CCC(C)n1ncn(-c2ccc(N3CCN(c4ccc(OC[C@H]5CO[C@](Cn6cncn6)(c6ccc(Cl)cc6Cl)O5)cc4)CC3)cc2)c1=O` (some centres undefined): the Potency in assay [1] is 13.8 µM (active). The Potency entry in assay [3] and in assay [2] was “inactive” each time.

Turning to `CC(C)(c1cc(Br)c(OCC(Br)CBr)c(Br)c1)c1cc(Br)c(OCC(Br)CBr)c(Br)c1` (centres undefined), the Potency entry in assay [4], in assay [2] and in assay [5] was “inactive” each time.

On to `O=[N+]([O-])c1ccc(F)c(Cl)c1`, for which, in assay [4], the Potency was 79.9 µM (active). For the same compound, the Potency result in assay [2] and in assay [5] was “inactive” throughout.

Regarding `O=C1NC(=O)[C@@H]2CC=CC[C@H]12`, the Potency result in assay [2] is “inactive”.

For the compound `O=C1C(c2[nH]c3ccc(S(=O)(=O)O)cc3c2O)=Nc2ccc(S(=O)(=O)O)cc21`, the Potency in assay [4] is 79.6 µM (active). Moreover, the Potency result in assay [2] and in assay [5] was “inactive” each time.

For the compound `Sc1nc2ccccc2s1`, in assay [4], the Potency is 7.96 µM (active). Moreover, the Potency result in assay [2] and in assay [5] was “inactive” in each case.

As for `CC(CCc1ccccc1)NCC(O)c1ccc(O)c(C(N)=O)c1` (centres undefined), the Potency result in assay [1], in assay [3] and in assay [5] was “inactive” each time. Moreover, the Potency in assay [2] was 19.5 µM (active).

For the compound `COc1ccc(-c2coc3cc(O)ccc3c2=O)cc1`, the results for the Potency in assay [1] and in assay [3] were 0.252 µM (active) and 12.6 µM (active), respectively. Moreover, the Potency entry in assay [2] and in assay [5] was “inactive” in each case.

With `CN1CCN(Cc2cc(-c3ccc4[nH]c(=O)oc4c3)co2)[C@@H](c2ccc(F)cc2)C1`, the Potency entry in assay [1] and in assay [3] was “inactive” throughout.

For `O=C(Nc1ccc2c(O)c(N=Nc3ccc(N=Nc4ccc(S(=O)(=O)O)cc4)cc3)c(S(=O)(=O)O)cc2c1)c1ccccc1`, the Potency in assay [1] is 20 µM (active); in assay [3], 35.6 µM (active). Moreover, in assay [2], the Potency result is “inactive”.

As for `Cc1ccc(C(C)C)cc2c(C)ccc1-2`, in assay [2], the Potency result is “inactive”.

For the compound `Cc1c(C)c2c(c(C)c1O)CC[C@@](C)(CCC[C@H](C)CCC[C@H](C)CCCC(C)C)O2`, the Potency result in assay [1], in assay [3], in assay [2] and in assay [5] was “inactive” in each case.

Consider `CC(C)CCCCCOC(=O)CCS`, for which the Potency result in assay [2] and in assay [5] was “inactive” in each case.

Turning to `OCCN1CCN(CCCN2c3ccccc3Sc3ccc(C(F)(F)F)cc32)CC1`, the Potency in assay [2] was 3.38 µM (active).

In the case of `NC[C@H]1O[C@H](O[C@H]2[C@H](O[C@@H]3O[C@H](CO)[C@@H](O)[C@H]3O)C(O)[C@H](N)C[C@@H]2N)[C@H](N)[C@@H](O)[C@@H]1O` (some centres undefined), the activity change, negative = inhibition in assay [1] is 2.46% [at 10.5 µM]; in assay [2] it was -0.219% [at 6.97 µM].

`CC[N+](CC)(CC)CCOC(=O)C(C1CCCC1)C1CCCC1`: in assay [1], the Potency entry was “inactive”.

Regarding `CCC(C)[O-].CCC(C)[O-].CCOC(=O)/C=C(/C)[O-].[Al+3]`, in assay [2], the Potency result was “inactive”.

In the case of `COc1cccc2c1C(=O)c1c(O)c3c(c(O)c1C2=O)C[C@@](O)(C(C)=O)C[C@@H]3O[C@H]1C[C@H](N)[C@H](O)[C@H](C)O1`, in assay [2], the Potency result is “inactive”.

Consider `CCCCCCCCCCC[C@@H](C[C@@H]1OC(=O)[C@H]1CCCCCC)OC(=O)[C@H](CC(C)C)NC=O`, for which the Potency in assay [1] was 2.75 µM (active). The Potency entry in assay [2] is “inactive”.

For the compound `FC(F)(F)c1cccc(Cl)c1`, the Potency in assay [4] is 69.7 µM (active). In addition, the Potency entry in assay [2] and in assay [5] was “inactive” in each case.

`OC1CCC(C2CCCCC2)CC1` (centres undefined): in assay [3], the Potency is 35.6 µM (active). Further, the Potency result in assay [2] and in assay [5] was “inactive” throughout.

Take `O=C(O)O`: in assay [4], the Potency was 3.86 µM (active). Besides, the activity change, negative = inhibition in assay [2] is 0.334% [at 6.97 µM]; in assay [5], 0.224% [at 10.5 µM].

As for `CCc1oc2ccccc2c1C(=O)c1cc(I)c(O)c(I)c1`, the Potency in assay [1] was 1.38 µM (active). Moreover, the Potency entry in assay [3], in assay [2] and in assay [5] was “inactive” in each case.

Consider `CCN(CC)C(=O)c1cc(S(=O)(=O)Cc2ccccc2)c(N2CCC(c3ccccc3)CC2)cc1N(CC)CCN(C)C`, for which the Potency entry in assay [3] was “inactive”. In addition, the Potency was 1.72 µM (active) in assay [2] and 0.125 µM (active) in assay [5].

For `ClCCl`, the Potency entry in assay [1], in assay [3] and in assay [2] was “inactive” in each case.

On to `CC[N+](CC)(CC)CCOc1ccc(/C=C/c2ccccc2)cc1`, for which the Potency entry in assay [1], in assay [3] and in assay [5] was “inactive” each time. Moreover, the Potency in assay [2] was 8.49 µM (active).

As to `CCCCOC(=O)CC`, the Potency result in assay [1], in assay [3] and in assay [2] was “inactive” throughout.

On to `CCCC(=O)OC(C)(C)Cc1ccccc1`, for which the Potency result in assay [2] was “inactive”.

For the compound `O=c1[nH]c2ccccc2n1CCCN1CCN(C(c2ccccc2)c2ccccc2)CC1`, the Potency in assay [1] is 17.4 µM (active); in assay [2], 0.379 µM (active). In addition, in assay [3], the Potency result is “inactive”.

With `Cc1cc(=O)oc2cc(O)cc(O)c12`, the Potency is 25.3 µM (active) in assay [3] and 20.1 µM (active) in assay [5]. For the same compound, the Potency entry in assay [2] was “inactive”.

`Oc1c(I)cc(Cl)c2cccnc12`: the Potency result in assay [2] was “inactive”.

For the compound `O=C(O)CN(CCN(CC(=O)O)CC(=O)O)CC(=O)O`, in assay [2], the activity change, negative = inhibition is -1.4% [at 2.72 µM].

As to `CCN1C(=O)c2ccccc2C1Nc1ccc(OCCN2CCCCC2)cc1` (centres undefined), the Potency entry in assay [1], in assay [3] and in assay [2] was “inactive” in each case.

In the case of `CCCCCCCCCCCCOCCOCCOCCOCCOCCOCCOCCOCCOCCO`, in assay [1], the Potency was 15.5 µM (active).

With `O[C@@H]([C@H](O)[C@H](O)CBr)[C@H](O)CBr`, the Potency entry in assay [1], in assay [2] and in assay [5] was “inactive” each time. The Potency in assay [3] is 70.9 µM (active).
